Data as given in article PMC5540273 (PLoS ONE, 2017).

test system: T1, ARK5; conditions: concentration: 1 μM, replicates: in singlicate; n = 1
T1 construct: gene NUAK1
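Also: KINOMEscan kinase panel screen.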

Row | SMILES | %Inh
1 | Cc1c2ccc(N(C)c3ccnc(Nc4cccc(S(N)(=O)=O)c4)n3)cc2nn1Cc1ccccc1.Cl.Cl [GW787226] | 0%
2 | Fc1ccc(-c2ncn(CCCN3CCOCC3)c2-c2cccnc2)cc1 [SB-211743] | 12%
3 | COc1ccc(Nc2ncc(C#N)c(Nc3ccccc3C(N)=O)n2)cc1N1CCN(C)CC1.Cl [GSK1558669] | 100%
4 | O=c1cc(N2CCOCC2)nc2n(Cc3cccc4ccccc34)ccn12 [GSK2333389] | 33%
5 | CCc1nc(-c2cccc(C)c2)c(-c2ccnc(NCc3ccccc3)c2)s1 | 15%
6 | O=C(NCCNc1ccnc(Nc2ccc(F)cc2)n1)c1cc2ccccc2s1 [GSK1379874] | 0%
7 | O=C(NCCNc1ccnc(Nc2ccc(F)cc2)n1)Nc1ccccc1F [GSK1379880] | 21%
8 | CN(C(=O)c1ccc(-c2cc(-c3c[nH]nc3-c3ccccn3)ccn2)cc1)C1CCOCC1 [GW810083] | 15%
9 | O=C(Nc1n[nH]c2cc(-c3cccc(F)c3)ccc12)C1CC1 [SB-735464] | 0%
10 | Cc1nnc(-c2ccc(C)c(-c3ccc(C(=O)Nc4ccc(NS(C)(=O)=O)cc4)cc3)c2)o1 [GW702865] | 0%
11 | COc1ccc(S(=O)(=O)NC2CCN(c3cc(C)nc(Nc4cccc(C#N)c4)n3)CC2)cc1.O=C(O)C(F)(F)F [GSK1653539] | 8%
12 | O=C(NOCC1CC1)c1ccc(F)c(F)c1Nc1ccc(I)cc1Cl | 0%
13 | COc1cc2c(cc1OC[C@@H](O)CO)ncc1c3ccc(C#N)cc3[nH]c21 | 0%
14 | NS(=O)(=O)CCc1cccc(Nc2nccc(-c3c(-c4cccc(NC(=O)c5c(F)cccc5F)c4)nn4ccccc34)n2)c1 [GSK336735] | 84%
15 | COc1ccc(CNC(=O)NC2CCN(c3ccnc(Nc4ccc(OC)cc4)n3)C2)cc1 (stereo not drawn) [GSK1379727] | 0%
16 | c1ccc(-c2cc(-c3c[nH]nc3-c3ccccn3)ccn2)cc1 [GW576604] | 0%
17 | Cn1cc(-c2ccc3c(c2)CCN3C(=O)Cc2ccccc2Cl)c2c(N)ncnc21 [GSK2608885] | 94%

Row | SMILES | %Inh
18 | Cc1nnc(-c2ccc3ncc(-c4ccc(S(C)=O)cc4)n3c2)o1 (stereo not drawn) | 0%
19 | Cc1ccc(NC(=O)c2ccnc(N3CCN(C)CC3)c2)cc1-c1ccc(C(=O)NCC2CC2)cc1 [GW775604] | 0%
20 | CN(C1=C(c2ccccc2)C(=O)NC1=O)c1ccccc1 [SB-334860] | 42%
21 | Cc1ccc(C(=O)NCC(N)=O)cc1-n1c(C)cc(OCc2ccc(F)cc2F)c(Br)c1=O | 0%
22 | NCC(NC(=O)c1cc(-c2cn[nH]c2)c(-c2ccnc3[nH]ccc23)s1)c1ccccc1.O=C(O)C(F)(F)F.O=C(O)C(F)(F)F (stereo not drawn) [GSK1325775] | 52%
23 | CNc1ncnc2[nH]ncc12 [SKF-18355] | 0%
24 | CCCCCc1nc2c(N)ncnc2n1CCCCC [SKF-97255] | 0%
25 | C[C@@H](Oc1cc(-n2cnc3ccc(NC(=O)NC(C)(C)C)cc32)sc1C(N)=O)c1ccccc1Cl [GSK346294] | 11%
26 | Cl.Oc1cccc(Nc2ccnc3cc(-c4ccncc4)ccc23)c1 [GW494601] | 9%
27 | O=C1NC(=O)C(N2CCc3ccccc32)=C1c1cccc(Cl)c1 [SB-408010] | 10%
28 | Cc1cn2c(=O)cc(N3CCOCC3)nc2n1Cc1cccc(Cl)c1Cl [GSK2334006] | 14%
29 | N#Cc1c(N2CCOCC2)sc(-c2ccn[nH]2)c1-c1ccc(Cl)cc1 | 0%
30 | CC(=O)Nc1ccc(COc2ccc(Nc3ccnc4cc(-c5ccccn5)ccc34)cc2)cc1.Cl [GW440148] | 18%
31 | O=c1cc(N2CCOCC2)nc2n(Cc3cccc(C(F)(F)F)c3)ccn12 [GSK2297543] | 0%
32 | Fc1ccc(-c2nn3c(OCC(F)(F)F)cccc3c2-c2ccncc2)cc1 [GW514784] | 0%
33 | Cc1cccc(-c2nc(Nc3ccc4ncsc4c3)c3ccccc3n2)n1 [GW867588] | 0%
